HCMV antiviral: human cytomegalovirus inhibition | HFF cells, HCMV-luciferase reporter, 72 h; active compounds read low | activity change, negative = inhibition, % at 57.5 µM | 410,000 compounds, 4.5% hits; in the data active means activity change below about -60%; inconclusive means no clear call, values can overlap the other calls; inactive means above about -39%
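After 16 h attachment at 37C, HFF cells received test compound and HCMV-luciferase (1 PFU/cell); reporter luminescence read 72 h later, data normalized against buffer-only and known inhibitor Salinomycin.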
Vaccinia mCherry: inhibitors of vaccinia virus infection (mCherry reporter signal); Vaccinia virus mCherry reporter infection, fluorescence; Potency, µM (titrated, usually from 36.5 µM), without a hit: at the top dose activity change, negative = inhibition, most hits filed as inhibitors; 310,000 compounds, 0.63% hits; calls by dose curve; tested in A549 cells; further: potency means the concentration at half of the fitted maximal effect; nearly all actives have a fitted effect of over 35% in size
Marburg entry inh: blocks Marburg virus binding to or entry into cells | Marburg virus pseudotyped entry inhibition, cell reporter | Potency, µM (titrated, usually from 37.8 µM), inactives show at the highest dose activity change, negative = inhibition, usual class: inhibitors | 300,000 compounds, 1.8% hits; calls by dose curve; tested in HEK293 cells; further: potency means the concentration at half of the fitted maximal effect
FMDV inh: foot and mouth disease virus antiviral activity | FMDV antiviral cell-based qHTS | Potency, µM (doses to about 57.9 µM), inactives show at the highest dose activity change, negative = inhibition, most hits filed as inhibitors | 410,000 compounds, 1.2% hits; calls by dose curve; tested in HEK293T cells; further: read-out not given here; potency means the concentration at half of the fitted maximal effect; nearly all actives have a fitted effect of over 45% in size
Vaccinia Venus: inhibitors of vaccinia virus (Venus reporter); Vaccinia virus Venus reporter expression, fluorescence; Potency, µM (top dose mostly 36.5 µM), without a hit: at the highest dose activity change, negative = inhibition, hits mostly inhibitors; 330,000 compounds, 0.46% hits; calls by dose curve; tested in A549 cells; further: potency means the concentration at half of the fitted maximal effect; nearly all actives have a fitted effect of over 30% in size
LASV entry inh: Lassa virus entry inhibition. Potency, µM (titrated, usually from 37.9 µM), inactives show top-dose activity change, negative = inhibition, actives largely listed as inhibitors. Lassa virus pseudotype entry inhibition, cell reporter. 300,000 compounds, 1.2% hits; calls by dose curve; tested in HEK293 cells; further: potency means the concentration at half of the fitted maximal effect; nearly all actives have a fitted effect of over 50% in size
An asterisk follows results filed as active; i = inactive; ? = inconclusive; . = no result shown; ! = not confirmed by another sample; [ ] = remark or other dose. A selection: hits, their analogues and other compounds. The true share with any hit is near 6.5%. On the % scale 0 is the no-effect control and ±100 the full control effect.

SMILES	HCMV antiviral	Vaccinia mCherry	Marburg entry inh	FMDV inh	Vaccinia Venus	LASV entry inh
O=C(CCCSc1nc2ccccc2[nH]1)N1CCN(c2ccc([N+](=O)[O-])cc2)CC1	-26.6	i	1.7%	17.8µM*	-20.3%	-0.6%
Cc1cc(N(CCO)CCO)ccc1N=Nc1cc(F)ccc1F	-12.0	-23.0%	?	39.6%	?	18.0%
CCSc1ccc2nnc(-c3cccc(F)c3)n2n1	-64.3*	.	-14.6%	-17.9%	.	-0.6%
O=C(NCc1nnc2n1CCN(Cc1ccc(C(F)(F)F)cc1)CC2)c1ccccn1	.	-5.3%	.	-16.9%	3.9%	.
CCOc1ccc(CCNC(=O)C2CC(=O)N(CCc3ccccc3)C2)cc1OCC (stereo not given)	-71.6*	-14.1%	-1.5%[46.1 µM]	6.6%	-12.2%	-0.2%[46.1 µM]
Cn1ccc2cc3c(cc21)CCN3C(=O)Nc1cccnc1	77.6	i	?	47.8%	-8.0%	?
O=C(NNC1=Nc2cccc3cccc1c23)c1ccc(Br)cc1	-61.7*	?	?	0.0%	10.4%	-16.0%[46.1 µM]
CCCNC(=O)c1ccc2nc(-c3ccccc3)c(-c3ccccc3)nc2c1	30.3	-4.5%	-25.5%	-19.8%	-2.3%	?
O=C(Nc1ccc(Cl)cc1)Nc1ccc(Cl)c(Cl)c1	-98.4*	12.6µM*	.	-23.7%	11.2µM*	.
OCc1cnc(SCc2ccccc2)n1Cc1ccccc1	-64.0*	-5.9%	-6.3%[46.1 µM]	-20.3%	-14.5%	6.6%[46.1 µM]
COc1ccc(-n2c(-c3ccco3)nc3c(cnn3-c3ccc(Cl)cc3)c2=O)cc1	?	?	?	-4.1%	?	?
COc1ccc(-c2nn(CC(=O)NCCc3ccccc3)c(=S)n2C)cc1	-95.7*	-22.1%	?	19.7%	-13.0%	12.6µM*
CC(C)c1c(C(=O)NCC(C)(C)N2CCOCC2)cnn1-c1nccc(-c2cccs2)n1	.	-25.7%	.	-1.3%	-13.7%	.
CCOc1cc(NC(=O)c2cccs2)c(OCC)cc1NC(=O)c1ccco1	31.0	.	-5.1%	4.6%	-14.2%	-0.1%
COc1cccc([C@H]2C(C(=O)c3cccs3)=C(O)C(=O)N2c2cc(C)on2)c1	.	.	13.0%	.	.	.
CCN(CC)c1ccc(-c2sc(Nc3ccccc3)n[n+]2-c2ccc(F)cc2)cc1	-3.9	i	.	?	?	.
CCOc1ccc(N(C)S(=O)(=O)c2cc(-c3cc(C)no3)ccc2C)cc1	0.0	.	.	20µM*	.	.
CCc1c(C(=O)NC2CCCc3ccccc32)[nH]c(C)c1C(C)=O (stereo not given)	-83.4*	.	.	21.6%	.	.
O=C(NC1CCCCC1)C(c1cccs1)N(CCCN1CCOCC1)C(=O)c1ccc(-c2ccccc2)[nH]1 (stereo not given)	-4.9	-22.8%	?	-13.6%	-20.0%	-17.6%
COc1ccc(C(C#N)=Cc2ccccc2OC)cc1	-88.1*	-13.9%	.	-13.0%	-27.8%	.
CCCN1CCN(CCNC(=O)Nc2ccc(OC)c(OC)c2)CC1	8.4	-2.6%	-14.0%[46.1 µM]	-7.9%	3.5%	14.8%[46.1 µM]
COc1ccc(C(CC(=O)Nc2ccc(Cl)cc2F)NC(=O)C(F)(F)F)cc1 (stereo not given)	-89.2*	.	-28.1%	-3.5%	.	-2.9%
COc1ccc(C)cc1NC(=O)NCc1ccc2c(c1)CCN2C(=O)c1ccccc1	-91.8*	-9.8%	.	?	-24.9%	?
COc1ccc(Cl)cc1C(=O)Nc1ccc(S(=O)(=O)N2CCCC2)cc1	-101.5*	-8.1%	12.9%	-20.2%	-6.7%	-1.6%
C(=Cc1cnc2ccccc2n1)c1ccc2c(c1)OCO2	-80.8*	?	.	1.78µM*	-24.7%	.
SMILES	HCMV antiviral	Vaccinia mCherry	Marburg entry inh	FMDV inh	Vaccinia Venus	LASV entry inh
CCOC(=O)Cc1csc(NC(=S)NC(=O)c2ccc([N+](=O)[O-])cc2)n1	-31.5	-3.0%	-0.2%	?	-14.4%	3.8%
Cc1c(Cl)cccc1-n1c(SCC(=O)NCc2ccccc2)nc2n[nH]c(C)c2c1=N	-60.8*	?	.	-21.5%	?	-27.4%[46.1 µM]
O=C(NCCc1csc(-c2ccc(Cl)cc2)n1)c1cccs1	?	-20.3%	.	25.1µM*	-9.9%	-24.4%[46.1 µM]
CC(C)=CCc1cc([C@@H]2COc3c(ccc4c3C=CC(C)(C)O4)C2)c(O)cc1O	-106.4*	?	.	?	?	.
Cc1ccc(S(=O)(=O)Nc2ccc(-c3nnc(SCc4ccccc4Cl)o3)cc2)cc1	-83.5*	-24.3%	?	3.7%	-20.0%	?
COc1ccc(CCNc2ncnc3nc[nH]c23)cc1	.	?	.	.	-29.0%	.
CC(CCCC(C)(C)O)NC(=O)c1cc(COc2ccc3ncccc3c2)on1 (stereo not given)	-87.5*	-25.3%	-9.2%[46.1 µM]	?	-20.2%	?
COc1ccc(S(=O)(=O)Nc2cc3c(cc2NCc2ccccc2)n(C)c(=O)n3C)cc1OC	-39.0	i	22.3%[46.1 µM]	24.4%	-8.7%	13.4%[46.1 µM]
Cc1c(CNC2CCCCCC2)c(C(=O)O)c(C)n1Cc1cccc(Cl)c1	?	-13.5%	29.6%[46.1 µM]	13.3%	-17.7%	1.3%[46.1 µM]
COc1ccc(CNC(=O)CCCc2nnc3n(C(C)C)c(=O)c4sccc4n23)cc1	-10.6	-14.2%	.	2.2%	-10.0%	-1.0%[46.1 µM]
CCc1ccc2nc(N=C(N)N)nc(C)c2c1	-86.9*	?	?	?	?	-5.3%
CC(C)=CCN1C(=O)[C@]2(O[C@H](C)CC3=CCCC32)c2c(Br)cccc21 (stereo not given in full)	.	.	3.5%[14.2 µM]	.	.	.
O=c1[nH]c2ccc(NCc3ccc(-c4cccc(Cl)c4)o3)cc2[nH]1	-60.6*	-24.4%	?	-16.0%	-19.3%	0.6%[46.1 µM]
N#Cc1cc2c(=O)n3ccccc3nc2n(-c2ccc(Cl)cc2)c1=O	-60.0*	-3.1%	.	4.6%	4.0%	.
Cc1ccc(OCc2cc(=O)n3cc(C)sc3n2)c(C)c1	-100.6*	-6.1%	-4.2%[46.1 µM]	20.9%	-4.2%	16.4%[46.1 µM]
CCOC(=O)c1noc2ncnc(N3CCN(c4ccccc4OC)CC3)c12	-9.5	-14.3%	.	-25.1%	-9.9%	6.1%[46.1 µM]
COc1ccc(OC)c(-c2csc(NC(=O)Cc3ccccc3)n2)c1	22.9	?	?	26.5%	?	?
Cc1ccc(-n2ncc3c(N4CCN(Cc5ccccc5)CC4)ncnc32)cc1C	?	-5.3%	.	14.1µM*	-6.4%	?
CCCc1cc(=O)n2[nH]cc(-c3ccc(Cl)cc3)c2n1	-96.1*	?	?	?	?	?
COc1cc(CN(C(=O)c2ccc(OC(C)C)cc2)c2ccccn2)cc(OC)c1OC	-29.6	-12.0%	?	0.0%	-20.0%	-13.1%[46.1 µM]
O=C(/C=C/c1ccc(F)cc1)NNC(=O)CCN1CCN(Cc2ccccc2)CC1	-96.2*	11.2µM*	?	-21.2%	?	?
CCOC(=O)N1CCN(c2nc(C)c3c(n2)CCCC3=O)CC1	-8.8	.	?	9.9%	.	1.5%
Cc1c(-c2nsc(NC(=O)c3ccc(Cl)cc3)n2)nnn1-c1ccc(C(C)C)cc1	-78.8*	-17.7%	.	-14.3%	-22.0%	-0.8%[46.1 µM]
O=C(Nc1ccc(N2CCCC2)c(Cl)c1)c1ccc2c(c1)OCCO2	-3.7	-19.2%	?	-24.2%	-7.9%	?
Cc1ccc(-c2cc(C(=O)N3CCCC3)no2)cc1	-36.3	-14.7%	?	.	-10.7%	?
Cc1ccc(Cl)cc1N1CCN(C(=O)C2CCN(S(=O)(=O)c3cccnc3)CC2)CC1	-30.3	?	?	15.8µM*	?	?
